Only some compounds are listed: those with a hit (about 21% of all), similar ones and a draw of the others.
Pf growth 96h: inhibits malaria parasite growth, 96 h; P. falciparum luciferase reporter growth, 96 h; Potency, µM (titrated, usually from 28.7 µM), hits mostly inhibitors; hit rate 6.9% among 320,000
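Luminescence readout: decreased luciferase signal marks inhibited growth of reporter-expressing P. falciparum in infected red cells (2% hematocrit, 0.05% parasitemia final), exposed to compound two generations (96 h, 37 C, 5% CO2).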
Shiga inhibitor: Shiga toxin inhibition; Vero cells, Shiga toxin protein synthesis inhibition reporter; AID 2315; inhibition, % at 38.7 µM; hit rate 9.2% among 290,000; in the data active = inhibition mostly above about 28%, no sharp cut-off; inactive = mostly below about 43%
Pf growth 48h: P. falciparum growth inhibition at 48 hours (one generation) | P. falciparum luciferase growth in erythrocytes, 48 h | AID 504832 | hit rate 5.9% among 310,000 | Potency, µM (titrated, usually from 28.7 µM), usual class: inhibitors
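Firefly luciferase activity from engineered P. falciparum reports growth; inhibitors lower the luminescent signal. Cultures contained 2% hematocrit erythrocytes at 0.1% final parasitemia.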
Cycloheximide cs: counter-screen hit for Shiga toxin inhibitors, cycloheximide | hit rate 12% among 300,000 | AID 2314 | cell reporter, cycloheximide protein synthesis inhibition counterscreen | max response, %; in the data active = max response mostly above about 13%, no sharp cut-off; inactive = mostly below about 14%; note: read at 38.3 µM for the half of the compounds with a filed dose
FBPA Giardia inh: blocks Giardia fructose-bisphosphate aldolase activity; A8B2U2; purified Giardia FBPA; Potency, µM (highest dose often 59.6 µM), actives largely listed as inhibitors; hit rate 0.71% among 290,000; AID 2451; note: nearly all actives have a fitted effect of over 55% in size
Target sequence (A8B2U2 whole entry, looked up): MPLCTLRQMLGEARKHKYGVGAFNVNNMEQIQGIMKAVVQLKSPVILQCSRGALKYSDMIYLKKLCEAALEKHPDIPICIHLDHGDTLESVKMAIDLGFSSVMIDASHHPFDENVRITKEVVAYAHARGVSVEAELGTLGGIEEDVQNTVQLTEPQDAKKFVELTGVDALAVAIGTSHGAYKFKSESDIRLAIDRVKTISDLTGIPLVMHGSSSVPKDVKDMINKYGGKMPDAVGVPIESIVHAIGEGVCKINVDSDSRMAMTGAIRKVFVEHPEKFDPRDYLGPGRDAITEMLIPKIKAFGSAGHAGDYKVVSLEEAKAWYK
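40 nM FBPA preincubated 10 min at RT with compound (up to 57.5 uM final), then substrate plus GAPDH/TPI/NAD/arsenate coupling and diaphorase/resazurin added. Fluorescence read after 20 min at RT, 525/598 nm.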
NS1 inh: influenza NS1 inhibition; Potency, µM (top dose mostly 46.1 µM); hit rate 0.4% among 270,000; calls by dose curve; note: actives are rising curves; nearly all actives have a fitted effect of over 50% in size
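Compounds were scored for reversing the slow growth caused by influenza A NS1 in S. cerevisiae, measured by optical density at 600 nm. Assay medium contained 2% galactose at pH 6.0; NS1-free yeast of the same strain were the positive control.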
Numbers stand for hits; - = inactive; ? = inconclusive; . = no result shown; + = active, no number; [ ] = dose if it differs, or a comment. Unless noted, calls come from the whole dose curve; as a rule, active = well fitted curve in the direction sought with a large enough effect; inconclusive = small, poorly fitted or top-dose-only effect, or another doubt; inactive = no such curve, though single readings can be large; an effect the other way counts as inactive or inconclusive.

SMILES	Pf growth 96h	Shiga inhibitor	Pf growth 48h	Cycloheximide cs	FBPA Giardia inh	NS1 inh
O=C(CNC(=O)c1ccccc1F)NCCN1C(=O)S/C(=C\c2ccccc2Cl)C1=O	-	-	-	-	.	-
CCCCCCCN1C2=NCCCN2c2ccccc21	-	-	2.9µM	-	-	-
Cc1ccccc1N(CC(=O)NCCSCc1ccccc1)S(C)(=O)=O	12µM	-	-	-	-	-
CC(/C=N/NC(=O)c1nn(C)c(C)c1Br)=C\c1ccccc1	-	117.4	-	63.4	-	-
CCn1c(COc2ccccc2)nc2ccccc21	-	36.2	-	23.6	-	-
CCOC(=O)c1cc(NC(=O)c2ccc(C)cc2)c(=O)oc1C(F)(F)F	-	-	?	-	-	.
CC1CCC(NC(=O)COC(=O)C2=NN(c3ccccc3)C(=O)CC2)CC1 (configuration not stated)	-	.	-	.	.	.
Cc1ccc(OP(N)(=O)Oc2ccc(C)cc2)cc1	5.86µM	-	?	-	-	.
O=C(NCC(c1cccnc1)N1CCN(c2ccc(F)cc2)CC1)c1cccc(Cl)c1 (configuration not stated)	-	-	12µM	-	-	-
COc1cc2c(cc1NC(=O)c1cccnc1)oc1ccccc12	-	-	.	28.6	-	-
CN(C)C(=O)CCC(=O)N1CCCC(C(=O)c2ccc(C(F)(F)F)cc2)C1 (configuration not stated)	-	-	-	-	-	-
CCn1c2ccccc2c2cc(Nc3cc(C)nc4ncnn34)ccc21	-	-	0.0738µM	-	-	-
CC(C)CC1OC(=O)C2=CCCCC21 (configuration not stated)	.	-	.	-	-	.
COc1cc(CN2CC(=O)N(c3ccc(C)cc3)C2=S)cc(OC)c1OC	-	-	0.83µM	-	-	-
CC1=CC(=O)C2=C(C)CC(O)C3C(C)C(=O)OC3C12 (configuration not stated)	13µM	-	-	-	-	-
Cc1cccc(-[n+]2c(C)cc(C)c3c(=O)[nH]c(=O)[nH]c32)c1	-	-	-	-	-	-
Cc1nn(Cc2cccc(C(=O)NC34CC5CC(CC(C5)C3)C4)c2)c(C)c1Br	8.3µM	-	15µM	-	-	-
Cc1oc(=O)c(NC(=O)c2ccccc2)cc1C(=O)c1ccccc1	-	100.8	-	63.7	-	-
CC1=NN(c2ccc(S(=O)(=O)O)cc2C)C(=[OH+])[C@H]1N=Nc1cc(S(=O)(=O)O)ccc1C(=O)O.O.[Cr]	.	.	.	.	.	-
CC1(C)Cc2c(cnn2-c2cccc(F)c2)C(NC(=O)CCc2cnccn2)C1 (configuration not stated)	-	-	-	41	-	-
CC(C)(C)NC(=O)C(OC(=O)Cn1nnc(-c2ccc(F)cc2)n1)c1ccncc1 (configuration not stated)	9.3µM	-	-	-	-	-
Cc1ccc2c(cnn2C(=O)CCCC(=O)NCc2ccc(F)cc2)c1	-	26	-	11	-	-
Cc1cc(NC(=O)CNCC(c2ccccc2)N(C)C)c([N+](=O)[O-])cc1C (configuration not stated)	-	-	-	-	-	-
COc1ccc(NC(=O)c2cc(-c3ccccc3O)n[nH]2)cc1Cl	2.1µM	51	2.6µM	-	-	-
COc1ccc(/C=C(/NC(=O)c2ccccc2)c2nc3ccccc3[nH]2)cc1OC	?	-	?	-	-	-
SMILES	Pf growth 96h	Shiga inhibitor	Pf growth 48h	Cycloheximide cs	FBPA Giardia inh	NS1 inh
Fc1ccc(N2CCN(c3nc(CN4CCOCC4)nc4scc(-c5ccccc5)c34)CC2)cc1	7.4µM	-	12µM	-	-	.
CN(C)CCCN(C(=O)c1ccc(C(=O)c2ccccc2)cc1)c1nc2c(F)cccc2s1	-	-	?	-	.	-
Cc1ccc(Cl)c(OCC(=O)Nc2ccccc2N2CCCCC2)c1	?	.	14.7µM	.	.	.
Cc1c(C(=O)N2CCCCCC2)c(S(=O)(=O)Nc2cccc(F)c2)c(C)n1C	-	-	-	-	.	-
CC(C)CN(C(=O)COC(=O)c1c2c(nc3ccccc13)CCC2)c1c(N)n(Cc2ccccc2)c(=O)[nH]c1=O	6.57µM	-	8.28µM	-	.	-
Cc1ccccc1-c1nc2cc(N)ccc2o1	-	87	-	55	-	-
CC(=O)Nc1sc(-c2ccccc2)nc1-c1ccccc1	4.7µM	-	-	-	-	.
Cc1ccccc1-n1ncc2c1CC(C)(C)CC2NC(=O)C1=CC(=O)CC(C)(C)O1 (configuration not stated)	9.3µM	-	?	-	-	-
Cc1cc2ncn(C(=O)N3CCCCCC3)c2cc1C	7.4µM	+	-	19	-	-
Cn1c(SCc2ccccc2)nnc1-c1ccco1	-	82.4	-	40.8	-	.
COc1ccc(OCc2nc3ccccc3n2C(C)C)cc1	-	-	-	-	-	-
CC1CCc2c(sc(NC(=O)COC(=O)c3ccc(O)cc3)c2C#N)C1 (configuration not stated)	-	-	-	-	-	.
Fc1ccccc1COc1ccc(Br)cc1CNCc1ccncc1	12µM	-	.	-	-	-
CC(CCCC(C)(C)O)NC(=O)c1ccc2oc(CCc3ccccc3)nc2c1 (configuration not stated)	-	-	-	14.2	-	-
COc1ccccc1-c1nnc(NC(=O)c2ccc(S(=O)(=O)N3CCCC3)cc2)o1	?	-	?	-	.	?
Fc1ccccc1CCNCc1cccc(Cl)c1Cl	-	-	-	18	-	-
COCc1ccc(C(=O)Nc2ccc(C(=O)O)cc2)o1	-	-	-	-	-	-
O=C(c1ccccc1)c1ccc(Oc2ncccn2)cc1	-	-	-	58	-	-
Cc1ccc(C(=O)CSc2cnc3ccccc3n2)cc1C	-	70.0	-	63.3	-	-
O=C(CCN1CCOCC1)NNC(=S)NC(=O)c1ccccc1	?	-	?	-	?	.
C=CCn1c(COc2ccc(OC)cc2)nc2ccccc21	-	-	-	44.2	-	-
CCCCN1C2=NCCCN2c2ccccc21	10µM	-	?	-	-	-
O=C(c1ccc(C(F)(F)F)cc1)C1CCCN(Cc2ccncc2)C1 (configuration not stated)	-	-	12µM	-	-	-
CCCCC[C@H](O)/C=C/C=C\C/C=C\CCCCC(=O)O	.	.	.	.	-	.
COc1ccc(C(=O)NC(CCSC)C(=O)NC2CC2)cc1 (configuration not stated)	-	.	-	.	.	.
SMILES	Pf growth 96h	Shiga inhibitor	Pf growth 48h	Cycloheximide cs	FBPA Giardia inh	NS1 inh
FC(F)(F)c1cnc(-c2cnc(-c3cccnc3)nc2)c(Cl)c1	-	116	-	48	-	.
COc1cc(CN2CCCC(C(=O)c3ccc(C(C)(C)C)cc3)C2)cc(OC)c1O (configuration not stated)	-	-	6.6µM	18	-	-
COc1ccc(CCNc2nc(-c3sc(N)nc3C)cs2)cc1OC	?	-	?	-	-	?
COc1ccc(CNC(=O)CN(Cc2ccccc2)C(=O)CCC(=O)Nc2nccs2)cc1	-	-	-	-	-	-
C[Si](C)(C)n1ccnc1	-	-	?	-	?	-
CCN(CC(=O)Nc1ccc(NC(C)=O)cc1)CC(=O)Nc1cc(C)on1	-	.	-	.	.	.

Compound activity as filed in PubChem BioAssay.
